ER stress surv: protection against thapsigargin ER stress killing – CSM14.1 cells, ATP luminescence, primary screen; relative survival (cellular ATP), % at 15 µg/mL (by protocol); CSM14.1 thapsigargin ER stress survival; 48,000 tested, 0.33% active; AID 1010, 2008;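 active = survival measured by cellular ATP above 50% at 15 µg/ml in the first screen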;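 note: cell death triggered by about 15 µM thapsigargin; ATP read 24 h after thapsigargin was added; plate controls were thapsigargin with DMSO for no effect and DMSO without thapsigargin for full effect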
Numbers without * were called inactive. This excerpt belongs to a sample that is enriched for hits.

SMILES	ER stress surv
COC(=O)c1ccccc1NC(=O)c1ccccc1[N+](=O)[O-]	5
O=C(Nc1cccc(CCc2ccccn2)c1)Nc1cccc2ccccc12	3
CN1C(=O)/C(=C/c2ccc(OC(=O)c3ccc(F)cc3)cc2)SC1=S	-5
CC12CC3CC(C1)CC(CNC(=S)Nc1ccccc1)(C3)C2	-2
CCCOc1ccc(N2C(=O)CC(NCc3ccccc3)C2=O)cc1 (configuration not stated)	-2
COc1ccc(OCCCCOc2ccccc2)cc1	3
CCC(=O)Nc1sc2c(c1C(=O)Nc1ccc(OC)cc1)CCCCC2	8
COc1ccc(C2CC(=O)C3=C(C2)Nc2ccccc2NC3c2c(Cl)cccc2Cl)cc1 (configuration not stated)	2
CC1(C)CC(=O)C2=C(C1)Nc1ccccc1NC2c1cccc(F)c1 (configuration not stated)	0
CN(C)c1ccc(C2/C(=C(\O)c3ccccc3)C(=O)C(=O)N2CCCCCC(=O)O)cc1 (configuration not stated)	-2
C=CCn1cc(C)c(=O)n(CC=C)c1=O	-1
COc1ccc(CN2CCN(C(=O)c3cccc(F)c3)CC2)cc1OCc1ccccc1	23
Cc1ccc(C(=O)N/C(=C/c2cccnc2)c2nc3ccccc3[nH]2)cc1	-2
CCOc1ccc(C2Nc3ccccc3NC3=C2C(=O)CC(c2ccccc2)C3)cc1 (configuration not stated)	100*
CCc1ccc(N2C(=O)NC(=O)/C(=C\c3ccc(Oc4ccc([N+](=O)[O-])cn4)cc3)C2=O)cc1	5
CCC(C)c1ccc(OCCOc2ccc(/C=C3/SC(=S)N(C)C3=O)cc2OC)cc1 (configuration not stated)	89*
O=C1CC(c2ccccc2)CC2=C1C(c1cccnc1)Nc1ccc(C(=O)c3ccccc3)cc1N2 (configuration not stated)	102*
CCCCOC(=O)C1=C(C)NC2=C(C(=O)CC(c3ccccc3)C2)C1c1ccco1 (configuration not stated)	68*
CN(C)c1ccc(/C=C(/c2ccccc2)c2nc3ccccc3[nH]2)cc1	40
COc1cc(C(=O)N2CCN(Cc3cccc(Oc4ccccc4)c3)CC2)cc(OC)c1OC	45
COc1ccc(C2CC(=O)C3=C(C2)Nc2ccccc2NC3c2cccc3ccccc23)cc1OC (configuration not stated)	-1
O=C(Cc1ccccc1)N1N=C(c2ccc(Br)cc2)CC1(O)C(F)(F)F (configuration not stated)	10
O/N=C1/c2ccccc2/C(=N/O)C1c1ccccc1	10
COc1ccc(OC)c(NC(=S)NC(NC(=O)c2cc(OC)c(OC)c(OC)c2)C(Cl)(Cl)Cl)c1 (configuration not stated)	8
COc1ccc(NC(=O)C(=O)NC2CC2)cc1	8
SMILES	ER stress surv
Cc1cccc(C(=O)N(C(C)C)C(C)C)c1	3
O=C(NCc1ccccc1)C(=O)Nc1cccc(Cl)c1Cl	12
COc1ccc(C2Nc3ccccc3NC3=C2C(=O)CC(C)(C)C3)cc1OCc1ccccc1 (configuration not stated)	7
CCOc1cc(/C=C2/SC(=S)N(C)C2=O)ccc1OCCOc1ccccc1C	2
CCOC(=O)C1=C(C)N=c2s/c(=C\c3c[nH]c4ccccc34)c(=O)n2C1c1cccc(OC)c1 (configuration not stated)	10
CN(C)c1nccc(N(Cc2ccccc2)Cc2ccccc2)c1C#N	83*
CCOC(=O)C1=C(O)/C(=C/c2ccc(F)cc2)SC1=Nc1ccccc1	4
O=C(NCCN1CCOCC1)C1CCCC1	10
COc1ccc(C2C3=C(CC(c4ccccc4)CC3=O)Nc3ccccc3N2C(=O)C(C)C)cc1OC (configuration not stated)	2
COc1ccc(C(=O)N2CCN(Cc3ccc(C(F)(F)F)cc3)CC2)cc1OC	6
Cc1c(C)c2ccc(OC(C)C)c(C)c2oc1=O	10
CC(NC(=O)c1ccc(S(=O)(=O)N2CCCCC2)cc1)C12CC3CC(CC(C3)C1)C2 (configuration not stated)	108*
O=C(Nc1nccs1)c1ccc(N2C(=O)c3cccc([N+](=O)[O-])c3C2=O)cc1	8
CCOC(=O)c1c(NC(=O)c2cc3n(n2)C(C(F)(F)F)CC(c2ccco2)N3)sc(C)c1C (configuration not stated)	-7
CCCCNCCCCCCOc1c(C)cccc1C	-18
O=C(NCc1ccncc1)c1cccs1	18
FC(F)(F)c1ccc2nnc(-c3cc(Br)ccc3OCc3ccccc3)n2c1	2
Cc1ccc(C2(c3ccc(C)cc3)CC2C(=O)Nc2ccncc2)cc1 (configuration not stated)	-1
COc1ccccc1OCCNC(=O)c1ccc(Oc2ccccc2)cc1	52*
COc1ccc(CCNC(=O)CSc2nc3ccccc3s2)cc1OC	10
COc1ccc(/C=C/C(=O)c2cccc(Br)c2)c(OC)c1	-1
O=C(Nc1ccc2oc(-c3ccccc3)nc2c1)c1ccccc1I	2
NS(=O)(=O)c1cccc(NC(=O)c2cccc(OCc3ccccc3)c2)c1	-1
Fc1c(F)c(F)c2c(c1F)Oc1ccccc1O2	0
CC1(O)CC(=O)C(C(=O)c2ccccc2)C(c2ccc([N+](=O)[O-])cc2)C1C(=O)c1ccccc1 (configuration not stated)	-3
SMILES	ER stress surv
O=C1CCCC2=C1C(c1ccc([N+](=O)[O-])cc1)Nc1ccc(C(=O)c3ccccc3)cc1N2 (configuration not stated)	121*
CCN(CC)c1ccc(Nc2nc(-c3c(C)nc4ccccn34)cs2)cc1	44
O=C(c1cccc(Cl)c1)N1CCc2ccccc21	8
COc1ccc(C2CC(=O)C3=C(C2)Nc2ccccc2NC3c2ccc(OC)c(Br)c2)cc1 (configuration not stated)	96*
CCCCOc1ccc(C2Nc3ccccc3NC3=C2C(=O)CC(C)(C)C3)cc1 (configuration not stated)	-3
O=C(NCC1OCCc2ccccc21)c1ccccc1Cl (configuration not stated)	-2
CCOC(=O)C(CC#CCN(C)C)(CC#CCN(C)C)C(=O)OCC	-2
COc1ccc(C2CC(=O)C3=C(C2)Nc2ccccc2NC3c2cccc(C(F)(F)F)c2)cc1OC (configuration not stated)	135*
CC(C)(C)c1ccc(C(=O)N2N=C(c3ccc([N+](=O)[O-])cc3)CC2(O)C(F)(F)F)cc1 (configuration not stated)	12
COc1ccc(/C=C(/c2ccccc2)c2nc3ccccc3[nH]2)cc1	51*
COc1ccc(Br)cc1CN1CCN(C(=O)c2ccc(-c3ccccc3)cc2)CC1	98*
COc1ccc(C(=O)N2CCN(Cc3cccc(C)c3)CC2)cc1OC	2
COc1ccc2ccccc2c1-c1nnc2ccc(C(F)(F)F)cn12	60*
CCn1c(O)c(N=NC(=O)c2cccc([N+](=O)[O-])c2)c2ccccc21	7
O=C(c1ccc([N+](=O)[O-])cc1Cl)N1CCN(c2ccccc2)CC1	-1
O=C(c1cccc(C(=O)N2CCN(c3cccc(Cl)c3)CC2)c1)N1CCN(c2cccc(Cl)c2)CC1	99*
COc1ccc(C2CC(=O)C3=C(C2)Nc2ccccc2NC3c2ccc3ccccc3c2)cc1 (configuration not stated)	50*
O=C1CC(c2ccccc2)CC2=C1C(c1ccc(OCc3ccccc3)cc1)Nc1ccccc1N2 (configuration not stated)	-1

High-throughput results (PubChem)
